PGC1a acetyl inh – inhibitors of PGC1a acetylation signal, primary screen, cell-based, U2OS, AlphaScreen, inhibitor mode | AlphaScreen anti-acetyl-lysine; with virally co-expressed GCN5 acetyltransferase | inhibition, % at 15.6 µM | actives 0.17% (n = 350,000);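 active = every replicate shows inhibition of at least 40%; inconclusive = mean inhibition at least 40% but some replicate below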;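 note: 0% = neutral control wells and 100% = positive control wells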
EWS-Fli inh – EWS/Fli-driven NR0B1 reporter inhibitors, primary screen, A673 cells, NR0B1 luciferase, luminescence, MLPCN library. viability-normalised. inhibition, % at 12.6 µM. actives 0.67% (n = 350,000);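 active = mean inhibition of at least 50% after viability correction, with every replicate also passing that limit; inconclusive = mean reaches 50% but only one of two replicates passes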;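 note: firefly luciferase signal divided by Alamar Blue viability fluorescence both relative to DMSO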
HIV Env fusion – inhibitors of HIV-1 Env-driven cell-cell fusion, primary screen, HeLa-JRFL effector, CEM21 target cells, luciferase. actives 1.1% (n = 360,000). AID 651610, 2012. inhibition, % at 12.3 µM;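 active = mean replicate inhibition score of at least 50 and every replicate individually at or above 50; inconclusive = only one of the two criteria met; inactive = mean below 50 and not all replicates reaching 50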;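 note: 0% = plate neutral controls and 100% = maraviroc near 300 nM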
INS-1E GSIS act – GLuc luminescence reporter in INS-1E cells, primary screen for activators of glucose-dependent secretion of insulin; INS-1E GLuc reporter insulin secretion, 2-3 h; actives 0.61% (n = 370,000); AID 743287, 2014; activation, % at 16.6 µM;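 active = lowest replicate activation of at least 40%, so every replicate reaches that level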;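 note: 0% = median of neutral control wells and 100% = median of IBMX positive control wells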
F508del corr – F508del CFTR correction, initial screen, CFBE line, single point; CFBE cells, YFP halide quenching; stimulated with forskolin plus potentiator P3; % fluorescence drop versus neutral controls; AID 720511, 2013; actives 0.36% (n = 350,000); activity (quench increase), % at 7.58 µM;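 active = mean added fluorescence quench of at least 8% versus neutral control, with both replicates also reaching 8%; inconclusive = only one of the mean or replicate conditions met; inactive = mean below 8% and not both replicates reaching 8%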;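 note: cells transiently co-express mutant CFTR-F508del with the halide-sensitive YFP; corrector assay measuring rescue of mutant channel to the surface after 24 h compound exposure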
PAX8 inh HTS – inhibitors of PAX8-driven TPO luciferase reporter, primary screen, RMG-I cells, single concentration. inhibition, % at 12.6 µM. actives 1.2% (n = 360,000). SteadyGlo, 24 h. AID 652154, 2013;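 active = mean replicate inhibition at least 60% with every replicate also reaching 60%; inconclusive = only one of the two criteria is met; inactive = mean below 60% and not all replicates reaching 60%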;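 note: luciferase light reporting Pax8 driven TPO promoter activity; plate controls were median of neutral control wells for no effect and mitoxantrone controls for full effect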
Numbers without * were called inactive; ? = inconclusive; . = no result shown; ! = a repeat was not active; [ ] = remark or other dose. Shown are actives, neighbours in structure and some others; about 2.7% of the full set was active somewhere.

SMILES	PGC1a acetyl inh	EWS-Fli inh	HIV Env fusion	INS-1E GSIS act	F508del corr	PAX8 inh HTS
O=[N+]([O-])c1ccc(N=Nc2c(Cl)cc(O)cc2Cl)cc1	-53.4	-15.4	85.1*	-32.0	10.1*	97.7*
CC1(C)CC(=O)c2sc(NC(=O)CCS(=O)(=O)c3ccccc3)nc2C1	.	-9.3	8.1	-18.4	-3.6	108.7*
Cc1ccc(-n2nc3ccc(NC(=O)c4ccco4)cc3n2)cc1	-2.3	.	.	65.1*	.	.
Cc1ccc(C)c(N=Nc2ccc(O)c3ncccc23)c1	.	.	-39.9	4.5	.	-6.7
COc1ccc(CNC(=O)c2nc(S(=O)(=O)Cc3ccccc3)ncc2Cl)cc1	-2.6	.	31.3	59.1*	4.0	36.1
COc1ccc(F)cc1CSc1nnnn1-c1ccc(O)cc1	.	8.4	26.0	-9.6	-0.3	25.5
O=C(NC1CCC1)[C@@H]1[C@@H](CO)[C@@H]2Cn3c(ccc(-c4ccccc4)c3=O)[C@@H]2N1Cc1ccccn1	.	3.3	.	1.5	-0.5	.
COc1ccc(NC(=O)Nc2ccc3c(c2)[C@H]2C[C@H](CC(=O)O)O[C@H](CO)[C@H]2O3)cc1	4.7	-4.9	-13.9[16.7 µM]	0.0	-1.0	-6.6
Cc1nc2ncnn2c(N2CCN(c3cccc(C(F)(F)F)c3)CC2)c1C	.	.	60.1*	.	.	.
CO[C@@H]1CN(C)C(=O)c2ccc(NC(=O)C3CCOCC3)cc2OC[C@@H](C)N(Cc2nccs2)C[C@@H]1C	6.7	-2.1	-12.5[16.7 µM]	15.6	-0.9	.
CC(C)[C@@H]1C(=O)N[C@@H](c2ccccc2)CC=CC[C@@H](C)Oc2ccccc2C(=O)N1C (mixture of isomers)	.	.	.	1.5	.	.
N/C(=N\OC(=O)c1ccc([N+](=O)[O-])cc1Cl)c1ccccn1	-8.6	71.8*	-162.2	-14.7	-3.5	67.8*
O=C(Cc1ccccc1)N1CC2(C1)[C@H](c1ccccc1)[C@H](CO)N2S(=O)(=O)Cc1ccccc1	-13.2	-1.9	.	-22.7	3.2	5.2
COc1ccccc1N1CCN(C(=S)Nc2ccc(S(=O)(=O)N3CCOCC3)cc2)CC1	10.2	7.1	36.0	-33.7	-2.1	26.1
CCOC(=O)c1c(-n2cnnn2)sc2c1CCCC2	.	2.5	2.2	60.2*	-1.4	-14.3
Cc1ccc2nc(NC(=O)CCCC(=O)O)sc2c1	.	81.3*	68.6*	3.3	-2.7	2.1
COc1ccc(NC(=O)Nc2ccc3c(c2)C(=O)N([C@@H](C)CO)C[C@H](C)[C@H](CN(C)CC2CCCCC2)OCCCC[C@H](C)O3)cc1	-8.0	9.2	55.4*[16.7 µM]	-9.2	-6.9	-10.8
Cc1ccc(S(=O)(=O)N(C)C[C@@H]2OCCCC[C@H](C)Oc3ccc(NC(=O)Nc4ccc(C(F)(F)F)cc4)cc3C(=O)N([C@H](C)CO)C[C@H]2C)cc1	-5.4	9.6	45.4[16.7 µM]	41.4	3.6	61.4*
CCC(=O)c1cc2c(C)cc(=O)oc2c(C)c1OC(=O)C(C)C	.	0.8	.	6.2	1.2	72.0*
C[C@H](NC(=O)c1nc[nH]c1C(=O)N1CCN(C(=O)OC(C)(C)C)CC1)C(=O)OC(C)(C)C	1.1	-6.8	-7.9	7.3	1.7	-10.8
CCCNC(=O)N1[C@H](C#N)[C@H](c2ccccc2)[C@@H]1CO	-0.5	2.6	4.1[16.7 µM]	4.7	-0.8	4.3
COc1ccc(C(=O)O/N=C(\N)c2ccccc2)cc1	-15.4	20.8	-53.8	-13.0	-0.4	-2.9
